The record followed here is the antibiotic and cytotoxicity screens of Wong et al. (2023).

Structures are written as SMILES. The whole screen tested about 39,000 compounds, of which about 3,300 (8.5%) were called active. This excerpt belongs to a sample that is enriched for actives.

This test relates to HepG2. The test is described as follows: cytotoxicity call (relative viability < 0.9). The settings on record: 10 µM.
For `CN1CCN(C(=O)C[C@H]2CC[C@@H]3[C@H](COC[C@H](O)CN3Cc3ccc4c(c3)OCO4)O2)CC1`, the cytotoxicity call is “inactive”.
As to `O=C1C=CC(=O)N1`, the cytotoxicity call was “active”.
On to `O=C(Nc1ccc2c(c1)[C@@H]1C[C@@H](CC(=O)N3CCc4ccccc4C3)O[C@@H](CO)[C@@H]1O2)C1CCOCC1`, for which the cytotoxicity call was “inactive”.
For `C[C@@H]1CN([C@@H](C)CO)C(=O)c2cc(NC(=O)Nc3ccccc3)ccc2O[C@H]1CN(C)Cc1ccc(C(F)(F)F)cc1`, the cytotoxicity call was “inactive”.
In the case of `Cc1cc(O)c(C=O)c2c1C(=O)Oc1c(COC(=O)C=CC(=O)O)c(O)c(C(=O)O)c(C)c1O2` it was “inactive”.
Consider `COc1ccc(CN(C)C[C@H]2Oc3ccc(NC(=O)Nc4ccc(C(F)(F)F)cc4)cc3C(=O)N([C@@H](C)CO)C[C@H]2C)cc1`, for which the cytotoxicity call was “active”.
As to `COc1ccc(NC(=O)Nc2ccc3c(c2)C(=O)N([C@@H](C)CO)C[C@@H](C)[C@@H](CN(C)CC2CCCCC2)OCCCC[C@@H](C)O3)cc1`, the cytotoxicity call is “active”.
On to `C[C@@H]1CN([C@@H](C)CO)C(=O)c2cc(NS(=O)(=O)c3ccccc3)ccc2O[C@@H](C)CCCCO[C@H]1CN(C)C(=O)Nc1cccc2ccccc12`, for which the cytotoxicity call was “active”.
With `C[C@@H]1CN([C@H](C)CO)C(=O)c2cc(NC(=O)Cn3cnnn3)ccc2O[C@@H]1CN(C)C(=O)Nc1ccccc1`, the cytotoxicity call was “inactive”.
As to `C[C@H](CO)N1C[C@H](C)[C@@H](CN(C)S(=O)(=O)c2cn(C)cn2)Oc2ccc(NC(=O)CCC(F)(F)F)cc2C1=O`, the cytotoxicity call was “inactive”.
As for `Cn1ncc2c(NN3C(=O)CCC3=O)ncnc21`, the cytotoxicity call is “inactive”.
On to `C[C@@H]1CN([C@@H](C)CO)C(=O)Cc2cc(NC(=O)CCN3CCOCC3)ccc2O[C@H]1CN(C)Cc1ccc(C(=O)Nc2ccccc2N)cc1`, for which the cytotoxicity call was “inactive”.
Consider `C[C@H]1CCCCO[C@H](CN(C)C(=O)Nc2ccc3c(c2)OCO3)[C@@H](C)CN([C@@H](C)CO)C(=O)c2cc(NC(=O)C3CCCCC3)ccc2O1`, for which the cytotoxicity call was “inactive”.
For the compound `C=CCSC1=N[C@@]2(COCc3ccc(OC)cc3)Oc3ccccc3[C@H]([C@H]2CO[Si](C)(C)C(C)(C)C)N1C(=O)c1ccccc1`, the cytotoxicity call was “inactive”.
`C[C@H](CO)N1C[C@H](C)[C@H](CN(C)Cc2ccccc2)Oc2ncc(-c3cccc(C(F)(F)F)c3)cc2C1=O`: the cytotoxicity call is “inactive”.
In the case of `Cc1ccc(S(=O)(=O)N(C)C[C@H]2Oc3c(NC(=O)Nc4ccc(C(F)(F)F)cc4)cccc3C(=O)N([C@@H](C)CO)C[C@H]2C)cc1`, the cytotoxicity call is “active”.
Take `COc1ccc(NC(=O)N(C)C[C@H]2Oc3ccc(NC(=O)CCCCCC(=O)Nc4ccccc4N)cc3CC(=O)N([C@H](C)CO)C[C@H]2C)cc1`: the cytotoxicity call was “inactive”.
`C[C@@H]1CN([C@@H](C)CO)C(=O)CCCn2cc(nn2)CO[C@H]1CN(C)C(=O)Nc1ccc(N2CCCCC2)cc1`: the cytotoxicity call is “inactive”.
`C[C@@H]1CCCCO[C@H](CN(C)CC2CCCCC2)[C@H](C)CN([C@H](C)CO)C(=O)c2cc(NS(=O)(=O)c3ccc(F)cc3)ccc2O1`: the cytotoxicity call was “inactive”.
As for `CC(=N)NCCCC[C@@H](N)C(=O)O`, the cytotoxicity call was “inactive”.
Turning to `COc1ccc(CN(C)C[C@H]2OCCCC[C@@H](C)Oc3ccc(NC(=O)c4ccncc4)cc3C(=O)N([C@H](C)CO)C[C@@H]2C)cc1`, the cytotoxicity call is “inactive”.
As for `Cc1n[nH]c(=O)[nH]c1=O`, the cytotoxicity call is “inactive”.
In the case of `Cn1c(=O)c2c(ncn2CC(=O)N2CCN(c3ccccc3)CC2)n(C)c1=O`, the cytotoxicity call is “inactive”.
As to `C[C@H](CO)N1C[C@H](C)[C@H](CN(C)CC2CCCCC2)OCCCC[C@H](C)Oc2ccc(NC(=O)C3CCCCC3)cc2C1=O`, the cytotoxicity call was “inactive”.
